# Source: the supplement of paper PMC6555819
# Tested on: VDR:RXRa (NR concentration 270 nM, RXRa partner concentration 90 nM)
# Test: PBM binding z-score (relative to random genomic background probes); higher = stronger binding; sequences stand for … in GC…GCGATTGACAGCGTAGAATGAAGG
# Experimental: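 Protein-binding microarray (Agilent 4x180K custom design, double-stranded 60-nt probes: 5' GC cap, 34-nt variable region, 24-nt constant primer region; full probe sequence given). Purified or IVT nuclear receptor:RXRα heterodimers (3:1 NR:RXRα, mostly 270:90 nM) or homodimers were incubated for 1 h in PBS with 2% milk and no ligand, then detected with Alexa488 antibodies. Fluorescence from o1-orientation probes (~5 replicates averaged) was converted to z-scores against 500 random hg19 background probes. Variable regions are seed direct-repeat (DR0–DR5) sites, all their single-nucleotide variants and half-site ablations.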
row,Sequence,PBM binding z-score
1,AGTCATAGTTCAGGACGAGGTAACGTAAAGCACG,0.92
2,TCGAGTAGGTTAGTCGGGGCATTTAGCCAACATA,2.2
3,TGAATGAGGTTATAAGATCAGGGGACGTTGCAAA,1.16
4,GCAAGCAGGCCATTTGGGTCACTCAATGACGGGC,0.865
5,GCAGACAGGTGAAACGCAGGTTACTCAGGGTGGC,-0.128
6,CCTTACGGGTCAACGTTATAGCACGGGTGGTACG,3.03
7,TCTATTAGTTGTAGGGCAACCGACGAGTCCGTTT,0.713
8,AGAATGAGGTTATTAAGATCAGGCAATTGCGGTC,2.48
9,CCTTACGTGTCACTGACAGGTTATAGCATTTGGA,0.871
10,AGAACGAGGGCTCGCTGAGTTGATAGCAGAGTAG,-0.517
11,GCTGCTAGATCAGGTTGGTCAGCTAACGGGTACG,-0.639
12,CCTACTGGGCCCTCAGGTCATTGATATCAACGTT,1.43
13,CGTCCAAGGTCATAGTAGGTCAGTGAAGACAGAT,5.64
14,TCTCAAAGTTCAAAGGTAACGTAAGTATCCACAC,4.93
15,TCTAGTTGGTCAAGGGTCACACACTCGAAATGCG,4.32
16,TCTCGGAGGACACGAAGGTCAGATCTTTCCAGAG,2.61
17,CGTCCAAAGTCAGCAGGTCAGTGAAAGCGACGTG,0.372
18,GATACAGGGTCAGCTAGAGGCCAGAGTCTGGAAA,3.26
19,TAGCCTGGGTCATTCAGGGGCCAGTATAGAAAGC,2.82
20,CCGACTGGAGCATAAGGTTACCATAAGCCAGCCC,0.0802

row,Sequence,PBM binding z-score
1,CCGAGTAGGTTATGGGGCTTTCAGGCAACGGTGA,-0.375
2,TCTCGGAGGACACGAAAGGTCAGGGCTCGACATC,3.43
3,CGAACTAGGTCAGAAGAGGACAGTGAAGGATGAT,1.69
4,CCTCAGAGGACAGAAGGTCAGAGCTGTCCGCTTT,1.07
5,CGTCAAAGTTCAAGGTAACGAAACAGAAAGCAGC,3.7
6,ATCTCTAGGTAAAAGTTCCGTGAATCCCGAGGAT,-0.0559
7,GCGACTGGGGCATTAGCAGGTTACCATAACTTAA,-0.196
8,ATCTCTAAGTAAAAGTTCAGTGAATCCCGAGGAT,1.05
9,ATATGTAGGCTAGCTGGGGTCATTCAGACTAGGC,4.77
10,TCATATAGGTAATACAGGTGAAACTCGGCATCTA,1.37
11,CGTCAAAGTTTAACTAAGGTAACGTAAAGCACGC,0.861
12,CCTACTGGGCCAAGGTCATTGTTCAGTCAAAGCA,3.15
13,ATCTCTAAGTAACCAAGTTCAGTGAATGCCGAAC,2
14,ATCTCTAGGTAAGACTCAGTTCAGTGAGGAACGC,0.748
15,ACTGGGAGGACAAAGGTCAGAGCTACGCCAGTGA,3.73
16,AGAATGAGGGTAAGATCAGGGAAACAGAATACAT,-0.0914
17,TAGCCTAGGGCATGGGCCAGTATACCACGCGAAC,-0.452
18,AATATTAGTTGACTTAGGGCAACCGATACGACGC,0.46
19,TTTCGGAGGACACGAAGGTCAGAGCTTTCCAGAG,2.47
20,CTTGCTAGGTCATGGTCAGCTAATCTACAGTATG,1.59
